Compound activity (PubChem)
Giardia FBPA inh: inhibitors of Giardia lamblia fructose-1,6-bisphosphate aldolase; Potency, µM (top dose mostly 59.6 µM), for inactives: at the top dose activity, negative = inhibition, hits mostly inhibitors; 290,000 compounds, 0.71% hits; purified Giardia FBPA; A8B2U2; further: potency means the concentration at half of the fitted maximal effect; on the % scale 0 is the no-effect control and ±100 the full control effect; nearly all actives have a fitted effect of over 55% in size
Target sequence (A8B2U2 whole entry, looked up): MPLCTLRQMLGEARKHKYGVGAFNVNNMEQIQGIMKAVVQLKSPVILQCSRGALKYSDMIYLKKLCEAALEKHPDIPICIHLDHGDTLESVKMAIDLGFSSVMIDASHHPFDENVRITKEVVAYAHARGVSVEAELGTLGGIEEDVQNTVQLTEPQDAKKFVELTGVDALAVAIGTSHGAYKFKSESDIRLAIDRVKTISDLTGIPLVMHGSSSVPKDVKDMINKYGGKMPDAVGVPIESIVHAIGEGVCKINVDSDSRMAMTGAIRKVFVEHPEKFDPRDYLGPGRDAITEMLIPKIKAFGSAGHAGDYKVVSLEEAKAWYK
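Giardia FBPA (40 nM reagent) was preincubated 10 min at RT with compound (up to 57.5 uM final), then substrate plus GAPDH/TPI/NAD/arsenate coupling system with diaphorase/resazurin was added; resorufin fluorescence (525/598 nm) was read after 20 min.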
LmPK inh: blocks Leishmania mexicana pyruvate kinase activity | Q27686 | Potency, µM (doses to about 57.5 µM), for inactives: at the highest dose activity change, negative = inhibition, actives largely listed as inhibitors | 290,000 compounds, 0.37% hits | purified LmPK, Kinase-Glo ATP luminescence, 1 h | AID 1721; further: potency means the concentration at half of the fitted maximal effect; on the % scale 0 is the no-effect control and ±100 the full control effect
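Kinase-Glo luminescence read after 1 h RT reaction of 0.1 nM LmPK with 0.5 mM PEP and 0.1 mM ADP. Activity scaled between uninhibited and enzyme-free controls.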
Shiga toxin inh: inhibitors of Shiga toxin in Vero cells; 290,000 compounds, 9.2% hits; inhibition, % at 38.7 µM; Vero cells, Shiga toxin protein synthesis inhibition reporter; in the data active means inhibition mostly above about 28%, no sharp cut-off; inactive means mostly below about 43%; further: 0% is about no effect
RE007 growth inh: less growth of the S. pombe RE007 Vpr strain. S. pombe RE007 Vpr strain, BacTiter-Glo ATP luminescence, 24 h. Potency, µM (top dose mostly 92.2 µM), inactives show at the highest dose activity change, negative = less growth, usual class: inhibitors. 360,000 compounds, 0.21% hits. AID 651644; active means well fitted falling curve with a large enough effect; inconclusive means small, poorly fitted or top-dose-only effect; inactive means no such curve, though single readings can be large or run the other way; further: potency means the concentration at half of the fitted maximal effect; on the % scale 0 is the no-effect control and ±100 the full control effect; nearly all actives have a fitted effect of over 50% in size
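Fission yeast strain RE007, carrying one chromosomally integrated HIV-1 vpr copy, was seeded at OD 0.01 in PMG+AL medium with 23 nL pinned compound. After 24 h at 30 °C and 99% humidity, viability was read by BacTiter-Glo luminescence.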
Tb PYK inh: T. brucei pyruvate kinase inhibition | TbPYK enzyme, Kinase-Glo Plus ATP luminescence, 45 min | Potency, µM (top dose mostly 76.8 µM), for inactives: top-dose activity, negative = inhibition, usual class: inhibitors | 410,000 compounds, 0.12% hits | AID 624173; further: potency means the concentration at half of the fitted maximal effect; on the % scale 0 is the no-effect control and ±100 the full control effect; nearly all actives have a fitted effect of over 50% in size
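ADP (130 uM final) triggers the TbPYK reaction after compound addition; incubation is 45 min at room temperature. Kinase-Glo Plus is then added and luminescence imaged. Normalized data are fitted to concentration-effect curves.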
Cycloheximide cs: counter-screen hit for Shiga toxin inhibitors, cycloheximide; max response, %; 300,000 compounds, 12% hits; cell reporter, cycloheximide protein synthesis inhibition counterscreen; in the data active means max response mostly above about 13%, no sharp cut-off; inactive means mostly below about 14%; further: read at 38.3 µM for the half of the compounds with a filed dose; 0% is about no effect
An asterisk follows results filed as active; ? = inconclusive; nt = not tested or not shown; [ ] = another dose, or the depositor's remark. The sample as a whole holds a higher share of hits than the screen did. Unless noted, the call rests on the fitted dose curve; in most records, active means well fitted curve in the direction sought with a large enough effect; inconclusive means small, poorly fitted or top-dose-only effect, or another doubt; inactive means no such curve, though single readings can be large; an effect the other way counts as inactive or inconclusive.

SMILES	Giardia FBPA inh	LmPK inh	Shiga toxin inh	RE007 growth inh	Tb PYK inh	Cycloheximide cs
Cc1ccc(-n2nc3ccc(NC(=O)c4ccc5c(c4)OCO5)cc3n2)cc1	-2%	6%	9	4%	-6%	-3
O=C(Nc1cc2cc([N+](=O)[O-])ccc2oc1=O)c1cccs1	3%	2%	52*	nt	nt	28*
C=CCC(NCc1ccccc1)c1ccco1 (centres undefined)	10%	3%	-8	-4%	1%	-4
O=c1cc(-c2ccccc2)oc2c(O)c(O)ccc12	7.9µM*	nt	nt	nt	nt	nt
COc1cccc(C(=O)NCC(=O)OCC(=O)c2ccccc2)c1	3%	-3%	83*	-11%	7%	29*
c1cc(CNCCc2ccc3c(c2)OCO3)ccn1	?	-1%	nt	3%	1%	-3
Cc1ccc(S(=O)(=O)Nc2cc3c(cc2Cl)n(C)c(=O)c(=O)n3C)cc1	nt	nt	nt	nt	-1%	nt
CC(=O)Nc1ccc(C2NC(C(=O)O)CCC2C)cc1 (centres undefined)	3%[12.9 µM]	nt	nt	nt	nt	nt
Cc1ccc(C(=O)Nc2ccc(C(F)(F)F)n(C)c2=O)cc1	-1%	7%	87*	14%	0%	45*
Cc1nn(-c2ccccc2)c(C)c1Cc1ccc(O)cc1	11%	-3%	77*	12%	5%	26*
O=C(NCc1cccs1)Nc1ccc(Cl)cc1	3%	5%	61*	16%	-11%	45*
CCOc1ccc(CNS(=O)(=O)c2ccc3[nH]c4c(c3c2)CCCC4)cc1OC	nt	nt	nt	nt	-12%	nt
COC(=O)C(C(=O)OC)[C@@H](NC(=O)OCc1ccccc1)c1ccccc1	0%	nt	nt	nt	nt	nt
O=C(NCc1ccccc1)Oc1cccc(Cl)c1	-6%	-1%	72	?	6%	9.6*
CCN1CCN(c2ccc(NC(=O)c3ccc(F)cc3)cc2Cl)CC1	-8%	6%	43*	13%	3%	30*
Cc1cccc(NNC(=S)Nc2ccccc2)c1	nt	nt	nt	?	-4%	nt
COC(CNC(=O)CSCc1nc(-c2ccc(SC)cc2)oc1C)OC	6%	-4%	26	9%	4%	9
N#C/C(=C\c1ccc(-c2ccccc2C(=O)O)o1)c1nc2ccccc2[nH]1	3%	-5%	-4	-9%	-16%	12
Cc1cccc(C(=O)Nc2ccc(C(=O)/C=C/c3cccnc3)cc2)c1	-4%	-2%	-3	-28%	-7%	24*
O=C(Nc1ccc2c(c1)oc1ccccc12)N1CCOCC1	0%	3%	84*	1%	-4%	52*
CC(C)(C)C(=O)c1sc(Nc2ccccc2)nc1N	3%	-4%	68*	4%	-4%	59*
CCOC(=O)c1sc(N/N=C/c2ccccc2)nc1C	-9%	-1%	34*	-12%	?	85*
Cn1c2ccsc2c2cnn(Cc3ccccc3F)c(=O)c21	nt	nt	59	nt	nt	4
CCOc1cc(/C=C(\C#N)C(=O)Nc2ccc(C)cc2)ccc1OCc1cc(=O)n2nc(CC)sc2n1	nt	nt	nt	nt	2%	nt
CCOc1ccc(NC(=O)c2nn(C)cc2Br)cc1	-1%	32µM*	43	-3%	-15%	15*
SMILES	Giardia FBPA inh	LmPK inh	Shiga toxin inh	RE007 growth inh	Tb PYK inh	Cycloheximide cs
CN(CC(=O)N1CCCCCC1)S(=O)(=O)c1ccc(F)cc1	0%	-1%	105*	1%	1%	39*
Cc1ccc(OCc2cc(=O)n3ccsc3n2)c(NC(=O)c2ccco2)c1	nt	nt	nt	nt	2%	nt
Cc1nn(C)c2c1c(C(F)(F)F)cc(=O)n2CC(=O)NC(C)(C)C	nt	nt	nt	nt	0%	nt
O=C(c1ccco1)N(CCC(c1ccccc1)c1ccco1)Cc1ccc(F)cc1 (centres undefined)	0%	-2%	20	-5%	-11%	22*
CCc1nnc(NC(=O)/C=C/c2ccco2)s1	1%	1%	55	-2%	-8%	27*
COC(=O)c1sc(NC(=O)/C=C/c2ccc(C)o2)nc1C	-1%	-2%	56*	-25%	43%	33*
c1cc(CNc2ccc3c(c2)OCCO3)ccn1	-24%	-3%	83*	1%	-8%	53*
